Screening data: PubChem, National Center for Advancing Translational Sciences (NCATS)
Only some compounds are listed: those with a hit (about 12% of all), similar ones and a draw of the others.
PLK1 PBD block = inhibitors of human PLK1 polo-box domain binding. P53350. Plk1 PBD binding of FITC phosphopeptide, fluorescence polarization. Potency, µM, actives largely listed as inhibitors. AID 720504. 360,000 compounds, 2.8% hits; also: series mostly up to about 57 µM; nearly all actives have a fitted effect of over 65% in size
BAZ2B inh = inhibitors of human BAZ2B bromodomain; AlphaScreen BAZ2B-H3K14Ac peptide displacement; Potency, µM (top dose mostly 114 µM), actives largely listed as inhibitors; 360,000 compounds, 4.4% hits; also: nearly all actives have a fitted effect of over 60% in size
Target sequence (Q9UIF8 whole entry, looked up): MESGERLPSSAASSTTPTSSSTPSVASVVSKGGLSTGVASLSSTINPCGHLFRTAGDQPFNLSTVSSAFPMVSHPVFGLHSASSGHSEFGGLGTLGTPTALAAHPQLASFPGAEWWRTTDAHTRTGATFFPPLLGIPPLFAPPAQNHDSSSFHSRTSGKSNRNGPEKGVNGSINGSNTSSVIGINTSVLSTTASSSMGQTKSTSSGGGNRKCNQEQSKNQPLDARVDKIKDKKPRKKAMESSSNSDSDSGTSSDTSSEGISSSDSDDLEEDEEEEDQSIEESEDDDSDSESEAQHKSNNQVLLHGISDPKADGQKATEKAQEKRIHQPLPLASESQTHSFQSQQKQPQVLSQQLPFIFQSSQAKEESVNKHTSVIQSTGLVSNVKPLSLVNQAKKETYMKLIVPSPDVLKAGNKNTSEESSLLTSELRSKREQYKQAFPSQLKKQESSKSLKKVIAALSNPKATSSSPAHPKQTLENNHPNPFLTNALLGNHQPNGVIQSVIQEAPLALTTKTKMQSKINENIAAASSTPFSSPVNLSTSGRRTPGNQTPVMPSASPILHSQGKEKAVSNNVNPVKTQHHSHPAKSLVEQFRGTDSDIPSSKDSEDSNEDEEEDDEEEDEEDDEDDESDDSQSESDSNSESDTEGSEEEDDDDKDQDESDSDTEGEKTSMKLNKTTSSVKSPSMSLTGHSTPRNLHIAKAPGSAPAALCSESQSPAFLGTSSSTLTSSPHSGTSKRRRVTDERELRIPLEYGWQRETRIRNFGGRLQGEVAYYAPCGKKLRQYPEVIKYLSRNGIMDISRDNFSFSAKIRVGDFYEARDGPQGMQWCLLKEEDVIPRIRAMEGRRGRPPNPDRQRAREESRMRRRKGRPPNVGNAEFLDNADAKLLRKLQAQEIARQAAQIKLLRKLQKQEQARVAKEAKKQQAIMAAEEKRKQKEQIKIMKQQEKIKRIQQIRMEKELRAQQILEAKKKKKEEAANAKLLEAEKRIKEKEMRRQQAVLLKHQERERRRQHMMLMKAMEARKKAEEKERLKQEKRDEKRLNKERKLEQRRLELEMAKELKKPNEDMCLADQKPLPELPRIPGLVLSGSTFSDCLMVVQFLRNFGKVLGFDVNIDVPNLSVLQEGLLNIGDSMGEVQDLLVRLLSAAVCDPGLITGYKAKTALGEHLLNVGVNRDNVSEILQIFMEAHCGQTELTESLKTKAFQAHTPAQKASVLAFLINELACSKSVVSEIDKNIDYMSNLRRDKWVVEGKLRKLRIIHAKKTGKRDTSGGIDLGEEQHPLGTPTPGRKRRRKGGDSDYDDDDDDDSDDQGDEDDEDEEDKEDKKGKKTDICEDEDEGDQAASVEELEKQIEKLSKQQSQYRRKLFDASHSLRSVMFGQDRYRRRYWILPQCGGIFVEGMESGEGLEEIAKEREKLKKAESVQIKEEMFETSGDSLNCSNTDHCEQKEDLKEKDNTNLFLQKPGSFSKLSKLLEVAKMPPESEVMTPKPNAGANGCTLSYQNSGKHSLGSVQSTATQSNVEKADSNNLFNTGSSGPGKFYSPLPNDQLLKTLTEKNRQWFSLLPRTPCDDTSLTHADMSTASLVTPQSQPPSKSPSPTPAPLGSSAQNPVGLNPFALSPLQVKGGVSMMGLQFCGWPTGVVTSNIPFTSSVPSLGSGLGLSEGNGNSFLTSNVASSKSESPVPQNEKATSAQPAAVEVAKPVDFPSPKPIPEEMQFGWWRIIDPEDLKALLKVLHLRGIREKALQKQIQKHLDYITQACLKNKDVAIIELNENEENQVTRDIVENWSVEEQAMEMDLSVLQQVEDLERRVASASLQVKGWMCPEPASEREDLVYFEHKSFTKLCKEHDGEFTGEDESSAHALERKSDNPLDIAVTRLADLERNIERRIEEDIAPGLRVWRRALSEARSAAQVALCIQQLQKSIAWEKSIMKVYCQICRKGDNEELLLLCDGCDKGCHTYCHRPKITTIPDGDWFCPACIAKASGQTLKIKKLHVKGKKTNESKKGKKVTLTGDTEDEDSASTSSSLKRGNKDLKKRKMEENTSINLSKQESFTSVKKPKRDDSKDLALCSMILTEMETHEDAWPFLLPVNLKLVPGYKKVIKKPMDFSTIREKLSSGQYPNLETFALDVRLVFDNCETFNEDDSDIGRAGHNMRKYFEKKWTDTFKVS
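Protein-peptide AlphaScreen: BAZ2B 50 nM, b-H3K14Ac 50 nM, 1x PBS pH 7.4 + 0.01% Tween-20. Preincubation 30 min RT; cpd 30 min RT (top 110 uM); beads 20 min RT, light-protected.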
HP1b chromo inh = blocks HP1-beta chromodomain binding to methylated histone tails; P83916; AlphaScreen HP1-beta / biotin-H3K9me3 peptide binding; Potency, µM (top dose mostly 114 µM), hits mostly inhibitors; 390,000 compounds, 0.56% hits; AID 540317; also: nearly all actives have a fitted effect of over 70% in size
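HP1-beta protein (50 nM final) preincubated 30 min at room temperature with biotinylated H3(1-18)K9me3 peptide (50 nM) in PBS pH 7.4, 0.01% Tween-20, then compound added for 30 min. AlphaScreen streptavidin donor/nickel chelate acceptor beads (10 ug/mL final), 30 min dark, luminescence read.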
JMJD2A Tudor = inhibitors of human JMJD2A Tudor domain; Potency, µM (doses to about 114 µM), actives largely listed as inhibitors; AID 504339; 390,000 compounds, 4.4% hits; AlphaScreen JMJD2A-Tudor / H3K4me3 peptide binding; also: nearly all actives have a fitted effect of over 50% in size
PI5P4Ka inh = PI5P4K alpha (human) kinase inhibition | PI5P4Kalpha enzyme, ADP-Glo luminescence, 60 min; active compounds read low | 330,000 compounds, 1.2% hits | max response, % | AID 652105; active = max response of -50% or lower; inconclusive = between -30% and -50%; inactive = -30% or higher; also: value at the top dose of about 77 µM
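ADP-Glo luminescence end-point after a 60 min room-temperature kinase reaction. PI5P4Kalpha and substrate in HEPES pH 7.4 buffer with EGTA, 0.1% CHAPS and 5% DMSO; ATP at 5 microM final.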
G9a inh = G9a (human) methyltransferase inhibition | G9a H3K9 monomethylation, AlphaScreen, 2 h | AID 504332 | 350,000 compounds, 8.8% hits | Potency, µM (top dose mostly 102 µM), most hits filed as inhibitors | Q96KQ7; also: nearly all actives have a fitted effect of over 75% in size
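Readings reflect AlphaScreen signal from monomethyl-H3K9 antibody detection. HMT at 20 nM; substrate b-H3K9 500 nM; cofactor SAM 20 uM; 2 h RT reaction; compounds tested as titrations in qHTS with 15 min preincubation.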
Numbers stand for hits; . = inactive; ? = inconclusive; / = no result shown; [ ] = remark or other dose. Unless noted, calls follow the shape of the dose curve; as a rule, active = well fitted curve in the direction sought with a large enough effect; inconclusive = small, poorly fitted or top-dose-only effect, or another doubt; inactive = no such curve, though single readings can be large; an effect the other way counts as inactive or inconclusive.

SMILES | PLK1 PBD block | BAZ2B inh | HP1b chromo inh | JMJD2A Tudor | PI5P4Ka inh | G9a inh
CC(C)[C@H]1C=C(C(=O)O)O[C@@H](OCc2ccc(CO)cc2)C1 | . | ? | . | 89µM | . | ?
CCCCCCC(=O)NCC(=O)OCC(=O)c1ccccc1 | . | . | . | .[11.4 µM] | . | 25µM
CCN(CC)S(=O)(=O)c1ccc2c(c1)N(CC(=O)Nc1ccc(Cl)cc1)C(=O)C1CCCN21 (stereo unspecified) | / | . | . | . | / | ?
CC(Nc1ccc(-c2nc(-c3ccncc3)no2)cc1[N+](=O)[O-])c1ccccc1 (stereo unspecified) | / | . | . | . | / | .
CN1CCN(Cc2c(O)ccc3cc(Br)ccc23)CC1 | 24µM | / | . | ? | . | 5µM
COc1ccc(-c2csc(NC(=O)CSc3nnc(Nc4ccccc4C)s3)n2)cc1 | . | . | . | . | . | 11µM
Cc1c2oc3c(C)ccc(C(=O)N[C@@H]4C(=O)N[C@H](C(C)C)C(=O)N5CCC[C@H]5C(=O)N(C)CC(=O)N(C)[C@@H](C(C)C)C(=O)O[C@@H]4C)c3nc-2c(C(=O)N[C@@H]2C(=O)N[C@H](C(C)C)C(=O)N3CCC[C@H]3C(=O)N(C)CC(=O)N(C)[C@@H](C(C)C)C(=O)O[C@@H]2C)c(N)c1=O | / | / | / | / | / | 11.2µM
COc1cccc(/C=N/n2c(-c3cccs3)n[nH]c2=S)c1 | . | ? | . | 50µM | . | ?
CC(=O)Nc1ccc(OCc2cn(CC(=O)c3ccc(O)cc3)nn2)cc1 | . | / | / | / | . | /
C(=C\c1ccccc1)/CN1CCN(C(CCc2ccccc2)c2nnnn2C2CCCC2)CC1 (stereo unspecified) | . | / | / | / | . | /
Cc1c(CC(=O)NCCc2ccccc2F)c(=O)oc2c(C)c3occ(C(C)(C)C)c3cc12 | / | . | . | . | / | .
COc1ccc(Nc2nc(N)nc(CN3CCC(C)CC3)n2)cc1 | . | . | . | . | . | 20µM
O=C(N/N=C/c1ccc(O)c(Br)c1)c1cc2c(ccc3ccccc32)o1 | . | . | . | . | ? | .[0.501 µM]
Cc1cccc(N2CCN(C(=O)Cn3nc(Cc4cccnc4)c4ccccc4c3=O)CC2)c1C | / | . | . | ? | / | .
O=C(Nc1ccc(Cl)cc1C(=O)O)c1ccc2c(c1)C(=O)N(Cc1ccco1)C2=O | 26.7µM | 50.1µM | . | 56.2µM | -74.6 | 11.2µM
CN1C2C=C3C(C#N)=C(N)C(C#N)(C#N)[C@@H](c4cccc(F)c4)[C@@H]3C1CC2 (stereo partly specified) | . | . | . | . | . | /
Nc1n[nH]c(=S)n1/N=C1/C(=O)Nc2ccccc21 | 27µM | . | 16µM | 2.5µM | -89 | 1µM
O=S(=O)(c1ccc(NC(=S)NCCc2ccccc2)cc1)N1CCOCC1 | . | . | . | . | . | .
COc1cccc(N=Nc2c(N)[nH][nH]c2=O)c1 | . | . | . | . | . | 4.5µM
Cc1ccc(S(=O)(=O)N2CCC(C(=O)OCc3c(C)noc3C)CC2)cc1C | . | . | . | . | . | 40µM
COc1ccccc1/C=C1/C(=O)ON=C1C | 4.7µM | . | . | . | . | .[12.7 µM]
CCOC(=O)CNC(=O)CSc1ccc2nnc(-c3ccc(F)cc3)n2n1 | ? | . | . | . | . | 32µM
COc1ccc(C(=O)NCC(c2cccnc2)N2CCN(c3ccccc3OC)CC2)cc1 (stereo unspecified) | / | . | . | . | / | ?
Cc1ccc(SCC(=O)Nc2ccc(N3CCOCC3)cc2)cc1C | . | . | . | . | . | ?
Cc1ccc(S(=O)(=O)Cn2nnnc2CN2CCCC3(CCCCC3)C2)cc1 | . | . | . | . | / | 25µM
SMILES | PLK1 PBD block | BAZ2B inh | HP1b chromo inh | JMJD2A Tudor | PI5P4Ka inh | G9a inh
CN1C(=O)N(C)c2ccc(C=O)c3cccc1c23 | . | . | . | . | . | .
CC(C)(C)NCC(O)COCc1ccc(Cl)cc1 (stereo unspecified) | 24µM | . | . | .[11.4 µM] | . | .[12.7 µM]
c1ccc(-c2csc(N3CCOCC3)n2)cc1 | . | . | . | . | . | .[12.7 µM]
O=[N+]([O-])c1nn(-c2ccc(Cl)cc2)n(O)c1=NCc1ccncc1 | . | ? | . | . | . | 40µM
COc1ccccc1NC(=O)CC(NCc1ccccc1)C(=O)O (stereo unspecified) | . | ? | . | 11.2µM | . | ?
COc1ccc(CC(=O)Nc2ccc(S(=O)(=O)Nc3cc(C)on3)cc2)cc1OC | . | . | . | . | . | .
